According to ChEMBL document CHEMBL3988442, “University of Dundee, Small-Polar-MMV Screening Library” (2021):
The campaign covered roughly 48,000 compounds. About 13,000 (27%) showed an effect of 50% or more. Some of the results follow.

tested on: Wolbachia pipientis; experiment: Anti-Wolbachia Cell-Based Screen; assay type: functional; set-up: scale not given: in the data most compounds retested in dose-response had high values; settings: 5 µM

SMILES | Percent Effect
CS(=O)(=O)c1ccc(CN2CCCCC2c2ccc(F)cc2)cc1 (stereo not given) | 14.88%
COCCN1CCN(C(=O)c2ccccc2C(C)=O)[C@H]2CS(=O)(=O)C[C@H]21 | -3.299%
Cc1ccc(N2CCCC(NCc3sccc3C)C2)nn1 (stereo not given) | 101%
Cn1c(=O)[nH]c2cc(C(=O)OCC(F)F)ccc21 | -3.927%
CN(C)C(C(=O)NCC1(O)CCCCC1)c1c(F)cccc1F (stereo not given) | -3.857%
CCOCCn1c(=O)n(Cc2ccc(F)cc2)c2ncc(C(=O)O)cc21 | 0.5283%
O=C(O)C(=O)O.c1csc(CN2CC(c3nc(-c4cnccn4)no3)C2)c1 | 14.88%
CS(=O)(=O)N1C[C@H]2CCC[C@@]2(COCC2CCOCC2)C1 | -10.38%
CNC(=O)CN([C@H]1C[C@H]2CCOC[C@H]2C1)S(=O)(=O)c1ccccc1 | 119.6%
N#Cc1cccc(OCCN2CCCC(c3noc(C4CC4)n3)C2)c1 (stereo not given) | -47.81%
O=C(NCCOc1ccc(F)c(F)c1)NCc1cccc(CO)c1 | -4.638%
O=C(CC1CCC2(CC1)CCN(Cc1nccs1)CC2)N1CC=CC1 | 106.8%
COCCN1C(=O)CCC12CCN(C(=O)CNC(C)=O)CC2 | 102.7%
CCc1nnc2n1CCN(C(=O)c1cn(-c3ccccc3)nn1)C2 | 104.4%
CCOCC(=O)NCC(CC)(OC)c1ccccc1 (stereo not given) | 1.259%
O=C(c1cccs1)N1CCN(C(=O)c2ncoc2-c2ccco2)CC1 | -2.664%
Cc1nccn1C1CCCN(C(=O)C2=NN(C)C(=O)CC2)C1 (stereo not given) | -2.156%
O=C(NC1CCc2[nH]c(=O)ccc2C1)C1CCOCC1 (stereo not given) | -2.009%
O=C(NCCN1CCOCC1)NCc1ccccc1-n1cccn1 | 1.937%
COc1ccc(-c2cnc(NC(C)=O)[nH]2)cc1 | -6.695%
CNC(=O)C1Cc2ccccc2CN1CCc1cccs1 (stereo not given) | 15.23%
CN(Cc1nc(N2CCCC2)ncc1-c1ccncc1)C(=O)C(C)(C)C.Cl | 94.15%
CCCn1cc(C(=O)N[C@H]2CC[C@H](n3cnnc3)CC2)c(C)n1 | -5.85%
O=C(c1ccco1)N1CCc2onc(CN3CCCC3)c2C1 | -15.89%

SMILES | Percent Effect
CC(C)(C)C(=O)N1CCC(n2cc(C3(O)CCCC3)nn2)CC1 | -19.86%
O=C(N1CCCC1)N1CCn2c(Cn3cccn3)cnc2C1 | 0.9982%
Cn1cnc(S(=O)(=O)N2CCCC2)c1Cl | -6.345%
Cc1ccc2c(n1)N(CCn1cccn1)CCN(C(=O)NC(C)C)C2 | 112.2%
COc1ccc2c(c1)C(NCCc1c(C)noc1C)CCCO2 (stereo not given) | -2.374%
CCN(CC)CCCC(C)NC(=O)c1cccnc1-n1cccn1 (stereo not given) | -4.775%
N#Cc1cc(S(N)(=O)=O)ccc1NC1CCc2cc(Cl)ccc21 (stereo not given) | -7.649%
Cc1noc(C)c1CN1CCc2ncnc(-c3cnn(C)c3)c2CC1.O=C(O)C(F)(F)F | 103.6%
COc1ccnc(N2CCN(C(=O)CN3CCCC3=O)CC2)n1 | -1.755%
Cc1nc(Cc2ccc(F)cc2)cc(C2COCCN2)n1.Cl (stereo not given) | 104.2%
O=C(NCc1ccccc1)c1nnc2ccc(N3CCOCC3)cc2n1 | 4.321%
CC(C)Cc1nc(CS(=O)(=O)C(C)C(=O)N2CCOCC2)no1 (stereo not given) | 1.312%
Cc1nnc(CN2CCOC(c3ccc(Cl)c(Cl)c3)C2)o1 (stereo not given) | 7.568%
CN(C)C(=O)N1CCc2onc(C(=O)Nc3cccnc3)c2C1.O=C(O)C(F)(F)F | -32.01%
Cc1nn(C)c(C)c1CCC(=O)NCc1cccnc1OC1CCCC1 | 8.443%
Cl.O=S(=O)(N1CCCCC1)N1CCc2nc(C3CCNCC3)ncc2C1 | -9.776%
Cc1ccsc1[C@@H]1CCN(C(=O)CCc2nc3ccccc3[nH]2)C[C@H]1O | -8.794%
CCC(=O)N(CCC(=O)O)Cc1ccc(F)c(F)c1 | 121.4%
O=C(O)c1cc(S(=O)(=O)Nc2ccc(Cl)cc2)cc2c1OCCO2 | -1.351%
O=C(Cc1ccc2c(c1)CCO2)Nc1ccc(-n2cncn2)nc1 | -5.052%
CNC(=O)CN1CC[C@H]2CN(C(=O)c3ccccc3C)C[C@H]2C1.O=C(O)C(F)(F)F | 117.7%
Cc1ccc(S(=O)(=O)NC2CC2)cc1C | 3.676%
CC(C)(C)C(=O)NCCNc1cc(N2CCCC2)ncn1 | -0.9567%
Cc1cnn(CC2CCCN2C(=O)c2nccc3ccccc23)c1 (stereo not given) | -8.549%

SMILES | Percent Effect
COC[C@@H]1CCCN1C(=O)c1cc(-c2cccc(OC)c2)n[nH]1 | -18.68%
COc1cccc2c1OCC(CNc1cc(N)nc(SC)n1)C2 (stereo not given) | 103.8%
COc1cc2cc(C(=O)NC(C)C(=O)O)n(C)c2c(OC)c1OC (stereo not given) | 0.3251%
Cc1cnn(CC2CN(Cc3nc4ccccc4n3C)CCO2)c1 (stereo not given) | 109.8%
COc1ccc(C)cc1NC(=O)Cn1nc(C)c(C#N)c1N | -0.6679%
CCOCCCC(=O)Nc1[nH]nc(-c2ccncc2)c1C | 17.32%
Cc1cnc(C(=O)N2CCc3c(nc(-c4ccncc4)[nH]c3=O)C2)cn1 | -3.986%
CN1CCc2nc3cc(C(=O)NCc4cccs4)ccc3c(=O)n2CC1 | 76.54%
CN(Cc1nnc2n1CCC2)S(=O)(=O)c1ccc(Br)cc1Cl | 10.86%
CC(Cc1ccco1)NC(=O)Nc1ccc(S(C)(=O)=O)nc1 (stereo not given) | -6.327%
Cc1nc2c(c(NC(C)C)n1)CCN(C1CCOCC1)CC2.O=C(O)C(F)(F)F | -10.52%
Cc1ccc(OCC(O)CN(C)CC(=O)NC(C)C)c(C)c1 (stereo not given) | 0.9379%
NC(=O)c1ccc(N2CCN(Cc3c(Cl)cncc3Cl)CC2)nc1 | -3.438%
O=C1CN(C(=O)C2CCOC2)CCN1Cc1ccc(Cl)cc1 (stereo not given) | -11.12%
CCc1nnc2n1CCN(Cc1csc(-c3ccsc3)n1)C2 | -5.09%
Cc1cc(N2CCC(Cc3ccncc3)C2)ncn1 (stereo not given) | 95.84%
CC(C)c1nccn1-c1cccc(C2CCCN(C3CCCC3)C2)n1 (stereo not given) | 0.08562%
O=C(NC1CCCN(c2ccc(OC(F)F)cc2)C1)c1ccon1 (stereo not given) | 12.05%
Cn1c(CN2CCCc3cc(F)cc(F)c32)cc(=O)n(C)c1=O | 98.13%
CCN1CCN(C(=O)C2CCOC2)c2ccccc21 (stereo not given) | 120.4%
O=C1NCCc2c1sc1ccc(C(=O)N3CC[C@H](CO)[C@H](O)C3)cc21 | 1.887%
O=C(CCc1cc(Cl)no1)N1CCCCC1CCN1CCOCC1 (stereo not given) | -7.331%
